Data reported in PubChem BioAssay (Tox21).
Records with an inconclusive call do not appear. Entries that show only a call come without a potency. Where a structure was tested more than once in an assay, its records may differ in their call. Activity calls are given as the source filed them. Unless noted, the call rests on the fitted dose curve; in most records, active means well fitted curve in the direction sought with a large enough effect in the repeat runs; inconclusive means weak or mixed curves; inactive means no such curve, though single readings can be large; an effect the other way counts as inactive or inconclusive.

Columns and labels:
[1] = qHTS assay to identify small molecule antagonists of the estrogen related receptor (ERR) signaling pathway from Tox21 library - cell viability counter screen (AID 1224834); further: nearly all actives have a fitted effect of over 30% in size; further: potency means the concentration at half of the fitted maximal effect
Outline: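 Compounds in DMSO were pinned onto ERR cells that had been incubated for 6 h, and the plates were held at 37 C for 17.5 h. CellTiter-Fluor reagent was then added and fluorescence was measured after 30 min.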

[2] = target: Luciferin 4-monooxygenase (Photinus pyralis) (UniProt P08659); test: qHTS assay to identify small molecule inhibitors of firefly luciferase (AID 1224835); further: nearly all actives have a fitted effect of over 25% in size; further: potency means the concentration at half of the fitted maximal effect
Outline: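 Quantitative HTS format; KM concentrations of both substrates. Purified P. pyralis FLuc activity quantified from luminescence images.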

[3] = qHTS assay to identify small molecule agonists of the constitutive androstane receptor (CAR) signaling pathway - cell viability counter screen (AID 1224836); further: nearly all actives have a fitted effect of over 45% in size; further: potency means the concentration at half of the fitted maximal effect
Outline: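 Multiplexed viability check: HepG2-CYP2B6-hCAR cells, 15-point compound dosing, 0.75 uM PK11195 final, 23 h at 37 C, CellTiter-Fluor fluorescence.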

[4] = qHTS assay to identify small molecule antagonists of the constitutive androstane receptor (CAR) signaling pathway - cell viability counter screen (AID 1224837); further: nearly all actives have a fitted effect of over 45% in size; further: potency means the concentration at half of the fitted maximal effect
Outline: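 Cells are seeded, rested 4 hr at 37 C/5% CO2, dosed with compound (15-point series) and 50 nM CITCO, incubated a further 23 hr, and then CellTiter-Fluor reagent is added before fluorescence is read. The line is HepG2 with stable hCAR and CYP2B6-2.2kb.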

[5] = target: Nuclear receptor subfamily 1 group I member 3 (Homo sapiens) (UniProt Q14994); test: qHTS assay to identify small molecule antagonists of the constitutive androstane receptor (CAR) signaling pathway (AID 1224838);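 further: HepG2 cells stably expressing hCAR with CYP2B6 luciferase reporter stimulated by CITCO; nearly all actives have a fitted effect of over 40% in size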; further: potency means the concentration at half of the fitted maximal effect
Outline: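 Luminescence from a CYP2B6-2.2kb promoter reporter in hCAR-expressing HepG2 cells reflects CAR signaling. Cells received compounds at 15 concentrations and 50 nM CITCO (final), then incubated 24 h at 37 C/5% CO2.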

[6] = target: Nuclear receptor subfamily 1 group I member 3 (Homo sapiens) (UniProt Q14994); test: qHTS assay to identify small molecule agonists of the constitutive androstane receptor (CAR) signaling pathway (AID 1224839); further: nearly all actives have a fitted effect of over 15% in size; further: potency means the concentration at half of the fitted maximal effect;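 on activation: HepG2 cells stably carrying human CAR and a CYP2B6 luciferase reporter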
Outline: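 Using human hepatoma HepG2 cells engineered with hCAR and a CYP2B6-2.2kb reporter, 15-concentration compound series were incubated 24 h alongside PK11195 at 0.75 uM final, with luminescence quantified afterwards.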

[7] = qHTS assay to identify small molecule antagonists of the estrogen related receptor signaling pathway with the pleiotropic PPARgamma coactivator (PGC) from Tox21 10K library - cell viability counter screen (AID 1224840; active means well fitted cell-killing curve with a large enough effect in the repeat runs, not every such curve was filed as active; further: nearly all actives have a fitted effect of over 40% in size; further: potency means the concentration at half of the fitted maximal effect)
Outline: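 Cell viability is measured by CellTiter-Fluor fluorescence in PGC/ERR cells that receive compounds after a 6-hour attachment period and are then incubated 17.5 hours at 37 C.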

[8] = qHTS assay to identify small molecule antagonists of the estrogen related receptor signaling pathway with the pleiotropic PPARgamma coactivator (PGC) from Tox21 10K library (AID 1224841; call rule not given here; further: actives are mostly falling curves and most rising ones were filed inactive; nearly all actives have a fitted effect of over 50% in size)
Outline: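 Cells stably carrying the PGC/ERR reporter, seeded at 2,000 per well, received pin-transferred compounds 6 h post-plating. Exposure lasted 18 h at 37 C. Signal: One-Glo luminescence.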

[9] = qHTS assay to identify small molecule agonists of the estrogen related receptor signaling pathway with the pleiotropic PPARgamma coactivator (PGC) from Tox21 10K library (AID 1224842); further: nearly all actives have a fitted effect of over 15% in size; further: potency means the concentration at half of the fitted maximal effect
Outline: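 PGC/ERR reporter cells (NTP line) were seeded 2,000 per well, rested 6 h at 37 C/5% CO2, then pin-dosed with compounds in DMSO for 18 h at 37 C; luciferase read by One-Glo luminescence after 30 min at room temperature.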

[10] = qHTS assay to identify small molecule agonists of H2AX (AID 1224845; active means well fitted activation curve with a large enough effect in the signal ratio in the repeat runs, not every such curve was filed as active; the % refers to the signal ratio)
Outline: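 Wild-type CHO-K1 cells plated overnight, then exposed 3 hr at 37C to compounds at 15 concentrations (0.76% DMSO). Lysed, then HTRF anti-pH2AX(S139)-cryptate/anti-H2AX-d2 detection after 24 hr at room temperature; emissions 665 and 620 nm.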

[11] = qHTS assay to identify small molecule agonists of H2AX - cell viability counter screen (AID 1224847; calls by dose curve; further: nearly all actives have a fitted effect of over 30% in size; further: potency means the concentration at half of the fitted maximal effect)
Outline: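 After overnight plating of 1000 CHO-K1 cells per well, a 15-concentration compound series was applied for 3 hr at 37C. Luminescence from CellTiter-Glo, read following 30 min at room temperature, reflected cell viability.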

[12] = qHTS assay to identify small molecule antagonists of the estrogen related receptor (ERR) signaling pathway from Tox21 library (AID 1224848); further: nearly all actives have a fitted effect of over 50% in size; further: potency means the concentration at half of the fitted maximal effect
Outline: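 Tox21 10K compounds in DMSO tested for ERR pathway antagonism in NTP's ERR cell line; 18 h, 37 C exposure; ONE-Glo luminescence.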

[13] = qHTS RealTime-Glo MT Cell Viability Assay in HepG2 cells - 24 hour (AID 1224867); further: nearly all actives have a fitted effect of over 50% in size; further: potency means the concentration at half of the fitted maximal effect
Outline: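 Viability was tracked continuously by NanoLuc luminescence from prosubstrate reduced by living HepG2 cells, at successive time points over 40 h of compound exposure. Cells with reagent were preincubated 5 h at 37 °C before compound addition.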

[14] = qHTS RealTime-Glo MT Cell Viability Assay in HEK293 cells - 32 hour (AID 1224868); further: nearly all actives have a fitted effect of over 50% in size; further: potency means the concentration at half of the fitted maximal effect
Outline: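 Viability tracked continuously by luminescence as live cells reduce a prosubstrate for NanoLuc; HEK293 cells preincubated 5 h, compound-treated at 37 C, and read at 0, 8, 16, 24, 32 and 40 h.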

[15] = qHTS assay to identify small molecule agonists of the hypoxia (HIF-1) signaling pathway - cell viability counter screen (AID 1224844; calls by dose curve; further: nearly all actives have a fitted effect of over 50% in size; further: potency means the concentration at half of the fitted maximal effect)
Outline: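 Viability counter screen: HRE-bla ME-180 cells plated 5 hrs before compound addition, treated 17 hrs at 37C and 5% CO2, then CellTiter-Glo added after the FRET reporter read; luminescence after 30 min.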

[16] = qHTS assay to identify small molecule agonists of the estrogen related receptor (ERR) signaling pathway from Tox21 library (AID 1224849; calls by dose curve; further: nearly all actives have a fitted effect of over 15% in size); conditions: ERR reporter cell line, ONE-Glo luciferase, 18 h; at 92.4 µM (top of the series) unless noted
Outline: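 Quantitative HTS in agonist format: NTP ERR cell line, compounds transferred in DMSO after 6 h plating, 18 h incubation at 37 C, ONE-Glo luminescence endpoint.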

[17] = A CellTox Green Cytotoxicity Assay to monitor cytotoxicity in HEK293 cells - 0 hour (AID 1224869); further: nearly all actives have a fitted effect of over 50% in size
Outline: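 Dead-cell fluorescence measured kinetically: asymmetric cyanine dye, HEK293, 600 cells/well, 5 h settle, 23 nL cpd/DMSO, 37 C, reads 0–40 h every 8 h.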

[18] = qHTS assay to identify small molecule agonists of the estrogen related receptor signaling pathway with the pleiotropic PPARgamma coactivator (PGC) (AID 1224823)
Outline: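 Luminescence readout (One-Glo, 30 min RT) from PGC/ERR cell line treated 18 h at 37 C with pin-tool-delivered DMSO compound solutions; cells plated 6 h before dosing. Quantitative HTS format.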

[19] = qHTS assay to identify small molecule agonists of the hypoxia (HIF-1) signaling pathway (AID 1224846; active means well fitted activation curve with a large enough effect in the signal ratio in the repeat runs, not every such curve was filed as active; the % refers to the signal ratio)
Outline: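 Agonist mode reporter screen. ME-180 cells stably expressing bla under HRE control received test compounds in DMSO for 17 hrs (37C, 5% CO2), and beta-lactamase activity was then detected with the CCF4-AM FRET substrate.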

[20] = target: Thyrotropin receptor (Homo sapiens) (UniProt P16473); test: qHTS assay to identify small molecule agonists of the thyroid stimulating hormone receptor (TSHR) signaling pathway (AID 1224843; calls by dose curve; further: nearly all actives have a fitted effect of over 45% in size)
Outline: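 Using 15 concentrations per compound in triplicate, cAMP production was monitored in TSHR-HEK293 cells after 30 min compound incubation at RT; HTRF reagents followed, with fluorescence intensity recorded after 1 h.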

Nuclear receptor subfamily 1 group I member 3 (Homo sapiens), sequence (Q14994 whole entry, looked up): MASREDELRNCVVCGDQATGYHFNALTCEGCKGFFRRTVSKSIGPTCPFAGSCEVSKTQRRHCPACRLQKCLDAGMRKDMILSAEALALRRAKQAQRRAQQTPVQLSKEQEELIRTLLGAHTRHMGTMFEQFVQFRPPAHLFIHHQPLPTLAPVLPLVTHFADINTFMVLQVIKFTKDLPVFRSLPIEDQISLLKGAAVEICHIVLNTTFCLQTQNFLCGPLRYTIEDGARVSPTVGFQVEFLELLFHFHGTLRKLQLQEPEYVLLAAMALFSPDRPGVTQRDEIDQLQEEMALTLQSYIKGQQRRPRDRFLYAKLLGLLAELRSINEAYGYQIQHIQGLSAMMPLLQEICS
Thyrotropin receptor (Homo sapiens), sequence (P16473 whole entry, looked up): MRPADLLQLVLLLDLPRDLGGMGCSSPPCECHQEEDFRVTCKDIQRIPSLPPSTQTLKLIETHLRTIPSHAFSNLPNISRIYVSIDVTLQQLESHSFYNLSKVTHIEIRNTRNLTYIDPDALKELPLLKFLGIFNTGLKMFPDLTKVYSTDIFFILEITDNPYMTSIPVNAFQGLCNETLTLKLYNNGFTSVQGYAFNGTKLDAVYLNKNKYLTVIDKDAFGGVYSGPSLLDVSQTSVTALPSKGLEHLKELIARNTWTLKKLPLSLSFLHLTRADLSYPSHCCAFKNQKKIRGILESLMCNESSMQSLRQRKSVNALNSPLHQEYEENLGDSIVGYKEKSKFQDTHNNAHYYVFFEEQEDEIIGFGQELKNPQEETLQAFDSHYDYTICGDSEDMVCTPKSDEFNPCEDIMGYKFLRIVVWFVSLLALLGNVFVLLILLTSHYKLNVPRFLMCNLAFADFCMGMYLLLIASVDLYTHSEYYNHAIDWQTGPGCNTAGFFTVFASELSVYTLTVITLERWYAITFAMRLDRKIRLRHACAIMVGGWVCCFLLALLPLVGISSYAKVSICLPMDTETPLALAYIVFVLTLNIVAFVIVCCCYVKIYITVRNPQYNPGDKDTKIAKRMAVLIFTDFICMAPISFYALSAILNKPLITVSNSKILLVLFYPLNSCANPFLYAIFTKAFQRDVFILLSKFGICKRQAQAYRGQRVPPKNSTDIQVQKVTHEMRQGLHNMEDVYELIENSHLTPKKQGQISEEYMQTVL
Luciferin 4-monooxygenase (Photinus pyralis), sequence (P08659 whole entry, looked up): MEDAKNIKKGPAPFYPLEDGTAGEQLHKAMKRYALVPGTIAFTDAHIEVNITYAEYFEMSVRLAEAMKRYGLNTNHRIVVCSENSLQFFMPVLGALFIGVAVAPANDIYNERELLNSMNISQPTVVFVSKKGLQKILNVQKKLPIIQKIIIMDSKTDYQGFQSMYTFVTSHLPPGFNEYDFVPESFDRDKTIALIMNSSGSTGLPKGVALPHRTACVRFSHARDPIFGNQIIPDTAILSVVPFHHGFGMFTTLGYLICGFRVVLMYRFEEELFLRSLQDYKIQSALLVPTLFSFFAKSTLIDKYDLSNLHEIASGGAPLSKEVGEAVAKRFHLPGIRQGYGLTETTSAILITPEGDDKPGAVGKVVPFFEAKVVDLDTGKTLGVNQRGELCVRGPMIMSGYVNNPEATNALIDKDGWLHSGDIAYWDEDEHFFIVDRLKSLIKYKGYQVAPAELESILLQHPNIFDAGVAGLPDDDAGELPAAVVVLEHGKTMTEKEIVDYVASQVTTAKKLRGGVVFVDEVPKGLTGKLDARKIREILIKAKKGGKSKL

SMILES	Potency [1]	Potency [2]	Potency [3]	Potency [4]	Potency [5]	Potency [6]	Potency [7]	Potency [8]	Potency [9]	Potency [10]	Potency [11]	Potency [12]	Potency [13]	Potency [14]	Potency [15]	activity change, positive = activation [16]	Potency [17]	outcome [18]	outcome [19]	Potency [20]
CCC(=O)C1CC(C(C)C)CC=C1C (stereo not given)	inactive	inactive	inactive	inactive	inactive	inactive	inactive	inactive	inactive	inactive	inactive	inactive	inactive	inactive	–	–	–	–	–	–
CC(O)c1ccccc1 (stereo not given)	inactive	inactive	inactive	inactive	inactive	inactive	inactive	inactive	inactive	inactive	inactive	inactive	inactive	inactive	inactive	5.42% (inactive)	inactive	–	–	–
CCCC(C(=O)OCCN(CC)CC)(c1ccccc1)c1ccccc1	29.8 µM (active)	–	inactive	–	inactive	11.9 µM (active)	–	–	inactive	–	–	29.8 µM (active)	–	21.3 µM (active)	–	-35.3% [at 42.5 µM] (inactive)	inactive	inactive	–	–
O=c1cc(-c2ccccc2)oc2ccc3ccccc3c12	inactive	0.0356 µM (active)	inactive	inactive	inactive	4.86 µM (active)	inactive	inactive	0.243 µM (active)	–	25.3 µM (active)	inactive	inactive	inactive	24.5 µM (active)	-35% (active)	inactive	–	inactive	–
CC(CO)CO	inactive	inactive	inactive	inactive	inactive	inactive	inactive	inactive	inactive	inactive	inactive	inactive	inactive	inactive	inactive	0.194% (inactive)	inactive	–	inactive	inactive
FC(F)(F)c1ccccc1Cl	inactive	inactive	inactive	inactive	inactive	inactive	inactive	inactive	inactive	inactive	inactive	inactive	inactive	inactive	inactive	-2.05% (inactive)	inactive	–	–	–
COc1ncnc(NS(=O)(=O)c2ccc(N)cc2)c1OC	inactive	inactive	inactive	inactive	inactive	inactive	inactive	inactive	inactive	inactive	inactive	inactive	inactive	inactive	inactive	1.61% [at 42.5 µM] (inactive)	inactive	–	–	–
CCCCCCCCCCCCCCN(CCO)CCO	61.1 µM (active)	inactive	61.1 µM (active)	61.1 µM (active)	48.6 µM (active)	inactive	54.5 µM (active)	–	inactive	inactive	–	61.1 µM (active)	21.9 µM (active)	21.9 µM (active)	49 µM (active)	–	inactive	–	–	–
CC(CN(C)C)C(C)(O)Cc1ccc(Cl)cc1 (stereo not given)	inactive	inactive	inactive	inactive	inactive	inactive	inactive	inactive	inactive	inactive	inactive	inactive	inactive	inactive	inactive	9.4% [at 42.5 µM] (inactive)	–	–	inactive	inactive
C[C@]12CC[C@@H]3c4ccc(O)cc4CC[C@H]3[C@@H]1CC[C@@H]2OC(=O)CCC1CCCC1	61.1 µM (active) and inactive	inactive	inactive	inactive	inactive	15.4 µM (active)	61.1 µM (active) and inactive	inactive	inactive	–	56.6 µM (active)	54.5 µM (active)	49 µM (active) and inactive	43.6 µM (active)	–	–	inactive	–	–	inactive
O=C(CCc1ccc(O)cc1)c1c(O)cc(O)cc1O	–	72.6 µM (active)	inactive	inactive	–	–	–	inactive	inactive	–	–	–	inactive	39.8 µM (active)	–	-22.5% (inactive)	–	inactive	–	inactive
CN1C(=O)c2ccccc2C1=O	inactive	–	–	inactive	–	inactive	inactive	inactive	inactive	–	inactive	inactive	inactive	–	inactive	–	inactive	inactive	–	inactive
CC/C=C1/OC(=O)c2ccccc21	inactive	inactive	inactive	inactive	inactive	inactive	inactive	inactive	inactive	inactive	inactive	inactive	inactive	inactive	inactive	-1.59% (inactive)	inactive	–	–	–
C[C@H]1c2cccc(O)c2C(O)=C2C(=O)[C@]3(O)C(O)=C(C(N)=O)C(=O)[C@@H](N(C)C)[C@@H]3[C@@H](O)[C@@H]21	inactive	inactive	–	inactive	inactive	inactive	inactive	–	inactive	inactive	inactive	18.8 µM (active)	inactive	inactive	inactive	-33.4% [at 42.5 µM] (inactive)	inactive	inactive	inactive	–
